The values below come from ChEMBL document CHEMBL1961873, “Compounds: GSK PKIS; Assays: Nanosyn kinase panel” (2012).

In test [1] the target is Leukocyte tyrosine kinase receptor (Homo sapiens) (UniProt P29376). The note with it: at 1 µM.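 Also: each value is the mean inhibition of LTK.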
Test [2] has as its target Tyrosine-protein kinase Lyn (Homo sapiens) (UniProt P07948). To be noted: at 0.1 µM.
Test [3] has the same target. The note with it: at 1 µM.
Test [4] has the same target. To be noted: at 0.1 µM. The source holds these as a separate data set.
The target is the same in test [5]. To be noted: at 1 µM. This is another data set of the same source.
Test [6] concerns the target T1, Tyrosine-protein kinase Mer (Homo sapiens) (UniProt Q12866).
T1 sequence (whole entry): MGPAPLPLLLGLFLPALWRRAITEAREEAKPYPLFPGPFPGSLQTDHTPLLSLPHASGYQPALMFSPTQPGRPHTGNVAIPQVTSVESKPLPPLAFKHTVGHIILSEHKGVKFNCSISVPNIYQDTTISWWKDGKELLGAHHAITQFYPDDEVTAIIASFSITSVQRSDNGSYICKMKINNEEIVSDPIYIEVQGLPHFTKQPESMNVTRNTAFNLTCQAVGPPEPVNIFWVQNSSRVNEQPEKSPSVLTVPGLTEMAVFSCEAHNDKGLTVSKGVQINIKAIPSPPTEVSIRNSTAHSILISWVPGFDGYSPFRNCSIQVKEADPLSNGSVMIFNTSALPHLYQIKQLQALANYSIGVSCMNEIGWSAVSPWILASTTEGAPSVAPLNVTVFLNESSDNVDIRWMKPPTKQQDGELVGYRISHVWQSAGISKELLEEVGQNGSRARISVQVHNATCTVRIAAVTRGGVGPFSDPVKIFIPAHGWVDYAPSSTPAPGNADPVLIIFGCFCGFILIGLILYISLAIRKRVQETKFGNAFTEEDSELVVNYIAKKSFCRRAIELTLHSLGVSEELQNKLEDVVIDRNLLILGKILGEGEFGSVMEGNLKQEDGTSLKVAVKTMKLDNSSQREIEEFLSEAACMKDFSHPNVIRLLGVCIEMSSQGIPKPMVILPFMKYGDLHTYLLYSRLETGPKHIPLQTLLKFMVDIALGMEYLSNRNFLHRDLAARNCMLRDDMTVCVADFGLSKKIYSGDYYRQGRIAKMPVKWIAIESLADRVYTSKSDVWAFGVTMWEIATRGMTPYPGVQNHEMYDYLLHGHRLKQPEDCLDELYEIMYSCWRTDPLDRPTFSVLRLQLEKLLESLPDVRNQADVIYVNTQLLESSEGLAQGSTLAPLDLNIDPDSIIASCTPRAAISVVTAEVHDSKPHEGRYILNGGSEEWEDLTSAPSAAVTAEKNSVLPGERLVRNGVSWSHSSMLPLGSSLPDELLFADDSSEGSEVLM
The note with it: at 0.1 µM.

Test [7] has as its target T1, Tyrosine-protein kinase Mer (Homo sapiens). The note with it: at 1 µM.
Test [8] concerns the target Hepatocyte growth factor receptor (Homo sapiens) (UniProt P08581). To be noted: at 0.1 µM.
Test [9] has the same target. The note with it: at 1 µM.
Test [10] deals with T2, Muscle, skeletal receptor tyrosine-protein kinase (Homo sapiens) (UniProt O15146).
T2 sequence (whole entry): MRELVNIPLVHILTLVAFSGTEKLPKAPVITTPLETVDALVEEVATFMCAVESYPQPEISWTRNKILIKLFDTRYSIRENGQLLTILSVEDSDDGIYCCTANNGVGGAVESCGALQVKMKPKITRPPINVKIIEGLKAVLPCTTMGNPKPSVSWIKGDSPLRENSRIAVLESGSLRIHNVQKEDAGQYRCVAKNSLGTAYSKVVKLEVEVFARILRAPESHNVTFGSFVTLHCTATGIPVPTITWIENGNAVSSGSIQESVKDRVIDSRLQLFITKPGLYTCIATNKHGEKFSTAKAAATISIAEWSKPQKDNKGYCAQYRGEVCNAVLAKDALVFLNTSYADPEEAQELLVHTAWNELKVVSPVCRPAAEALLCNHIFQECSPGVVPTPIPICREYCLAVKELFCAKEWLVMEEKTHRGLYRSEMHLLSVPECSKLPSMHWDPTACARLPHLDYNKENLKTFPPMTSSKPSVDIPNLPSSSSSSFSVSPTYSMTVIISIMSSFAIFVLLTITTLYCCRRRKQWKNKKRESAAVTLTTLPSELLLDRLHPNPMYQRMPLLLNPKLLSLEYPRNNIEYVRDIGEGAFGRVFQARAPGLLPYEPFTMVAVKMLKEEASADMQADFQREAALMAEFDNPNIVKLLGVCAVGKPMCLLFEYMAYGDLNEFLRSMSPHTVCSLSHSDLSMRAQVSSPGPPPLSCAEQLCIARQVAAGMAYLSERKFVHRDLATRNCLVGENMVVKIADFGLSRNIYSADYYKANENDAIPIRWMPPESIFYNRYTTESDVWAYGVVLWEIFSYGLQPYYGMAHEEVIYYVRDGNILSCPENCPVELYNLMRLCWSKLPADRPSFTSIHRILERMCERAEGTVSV
To be noted: at 0.1 µM.

Test [11] concerns the target T2, Muscle, skeletal receptor tyrosine-protein kinase (Homo sapiens). To be noted: at 1 µM.
For test [12], the target named is Platelet-derived growth factor receptor alpha (Homo sapiens) (UniProt P16234). The note with it: at 0.1 µM.
For test [13] the target is unchanged. To be noted: at 1 µM.
Test [14] relates to Platelet-derived growth factor receptor alpha (Homo sapiens), P16234 [D842V]. The note with it: at 0.1 µM.
Platelet-derived growth factor receptor alpha (Homo sapiens), P16234 [D842V], sequence (P16234 whole entry D842V): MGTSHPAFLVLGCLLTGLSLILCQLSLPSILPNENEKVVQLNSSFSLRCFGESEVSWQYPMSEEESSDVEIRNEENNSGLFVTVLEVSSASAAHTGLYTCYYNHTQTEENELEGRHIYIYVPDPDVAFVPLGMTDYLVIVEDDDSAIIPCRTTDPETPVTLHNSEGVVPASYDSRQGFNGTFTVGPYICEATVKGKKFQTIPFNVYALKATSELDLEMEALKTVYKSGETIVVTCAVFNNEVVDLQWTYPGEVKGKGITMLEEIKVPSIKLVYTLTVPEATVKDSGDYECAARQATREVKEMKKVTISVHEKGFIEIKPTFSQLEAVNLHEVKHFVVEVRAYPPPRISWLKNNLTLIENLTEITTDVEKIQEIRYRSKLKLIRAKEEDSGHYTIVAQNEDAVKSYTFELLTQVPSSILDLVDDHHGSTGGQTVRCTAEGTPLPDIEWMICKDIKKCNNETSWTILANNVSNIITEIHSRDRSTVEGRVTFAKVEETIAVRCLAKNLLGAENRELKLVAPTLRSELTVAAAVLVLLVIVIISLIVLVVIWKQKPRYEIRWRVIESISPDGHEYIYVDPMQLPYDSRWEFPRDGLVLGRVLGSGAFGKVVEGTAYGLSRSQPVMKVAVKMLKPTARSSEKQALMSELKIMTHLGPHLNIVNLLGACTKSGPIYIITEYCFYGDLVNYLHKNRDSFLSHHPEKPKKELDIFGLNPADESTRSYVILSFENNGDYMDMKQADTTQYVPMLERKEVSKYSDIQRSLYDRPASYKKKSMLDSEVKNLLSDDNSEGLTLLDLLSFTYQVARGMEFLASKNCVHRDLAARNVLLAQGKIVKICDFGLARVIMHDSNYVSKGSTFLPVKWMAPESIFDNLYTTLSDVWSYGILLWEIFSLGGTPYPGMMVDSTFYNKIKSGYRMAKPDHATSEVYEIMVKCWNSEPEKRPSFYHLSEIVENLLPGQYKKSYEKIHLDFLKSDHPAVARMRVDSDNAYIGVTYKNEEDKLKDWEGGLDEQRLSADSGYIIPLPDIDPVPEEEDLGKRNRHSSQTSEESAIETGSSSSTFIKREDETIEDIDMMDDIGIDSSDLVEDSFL
Test [15] has the same test system. To be noted: at 1 µM.
Test [16] concerns Platelet-derived growth factor receptor alpha (Homo sapiens), P16234 [T674I]. The note with it: at 0.1 µM.
Platelet-derived growth factor receptor alpha (Homo sapiens), P16234 [T674I], sequence (P16234 whole entry T674I): as the sequence (P16234 whole entry D842V) above, with T674I, V842D counted along it
For test [17] the test system is unchanged. The note with it: at 1 µM.
For test [18], the system named is Platelet-derived growth factor receptor alpha (Homo sapiens), P16234 [V561D]. To be noted: at 0.1 µM.
For test [19] the test system is unchanged. The note with it: at 1 µM.
Test [20] concerns the target Platelet-derived growth factor receptor beta (Homo sapiens) (UniProt P09619). To be noted: at 0.1 µM.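 Also: reported value is the mean percent inhibition of the kinase.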

Leukocyte tyrosine kinase receptor (Homo sapiens), sequence (P29376 whole entry): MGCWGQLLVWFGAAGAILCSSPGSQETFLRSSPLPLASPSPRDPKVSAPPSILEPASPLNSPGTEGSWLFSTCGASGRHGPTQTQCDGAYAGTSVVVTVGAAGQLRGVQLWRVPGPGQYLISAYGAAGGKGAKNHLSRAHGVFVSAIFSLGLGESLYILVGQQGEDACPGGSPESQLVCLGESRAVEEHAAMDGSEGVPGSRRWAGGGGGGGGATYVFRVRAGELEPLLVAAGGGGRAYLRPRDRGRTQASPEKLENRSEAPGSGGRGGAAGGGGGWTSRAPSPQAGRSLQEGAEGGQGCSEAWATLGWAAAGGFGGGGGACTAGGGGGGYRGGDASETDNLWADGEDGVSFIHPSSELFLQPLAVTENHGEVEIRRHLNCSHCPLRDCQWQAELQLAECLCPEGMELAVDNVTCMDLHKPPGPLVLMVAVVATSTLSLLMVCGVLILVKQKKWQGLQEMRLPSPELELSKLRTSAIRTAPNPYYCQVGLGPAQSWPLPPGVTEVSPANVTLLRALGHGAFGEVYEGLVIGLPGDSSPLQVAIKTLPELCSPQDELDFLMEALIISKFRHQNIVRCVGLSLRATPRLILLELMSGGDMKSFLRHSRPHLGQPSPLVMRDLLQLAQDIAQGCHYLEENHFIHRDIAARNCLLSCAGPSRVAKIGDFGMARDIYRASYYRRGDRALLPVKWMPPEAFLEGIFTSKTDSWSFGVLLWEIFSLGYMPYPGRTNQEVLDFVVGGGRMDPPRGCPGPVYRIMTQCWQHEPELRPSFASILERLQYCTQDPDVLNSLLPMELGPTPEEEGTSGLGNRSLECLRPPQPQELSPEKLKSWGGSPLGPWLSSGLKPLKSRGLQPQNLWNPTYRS
Platelet-derived growth factor receptor beta (Homo sapiens), sequence (P09619 whole entry): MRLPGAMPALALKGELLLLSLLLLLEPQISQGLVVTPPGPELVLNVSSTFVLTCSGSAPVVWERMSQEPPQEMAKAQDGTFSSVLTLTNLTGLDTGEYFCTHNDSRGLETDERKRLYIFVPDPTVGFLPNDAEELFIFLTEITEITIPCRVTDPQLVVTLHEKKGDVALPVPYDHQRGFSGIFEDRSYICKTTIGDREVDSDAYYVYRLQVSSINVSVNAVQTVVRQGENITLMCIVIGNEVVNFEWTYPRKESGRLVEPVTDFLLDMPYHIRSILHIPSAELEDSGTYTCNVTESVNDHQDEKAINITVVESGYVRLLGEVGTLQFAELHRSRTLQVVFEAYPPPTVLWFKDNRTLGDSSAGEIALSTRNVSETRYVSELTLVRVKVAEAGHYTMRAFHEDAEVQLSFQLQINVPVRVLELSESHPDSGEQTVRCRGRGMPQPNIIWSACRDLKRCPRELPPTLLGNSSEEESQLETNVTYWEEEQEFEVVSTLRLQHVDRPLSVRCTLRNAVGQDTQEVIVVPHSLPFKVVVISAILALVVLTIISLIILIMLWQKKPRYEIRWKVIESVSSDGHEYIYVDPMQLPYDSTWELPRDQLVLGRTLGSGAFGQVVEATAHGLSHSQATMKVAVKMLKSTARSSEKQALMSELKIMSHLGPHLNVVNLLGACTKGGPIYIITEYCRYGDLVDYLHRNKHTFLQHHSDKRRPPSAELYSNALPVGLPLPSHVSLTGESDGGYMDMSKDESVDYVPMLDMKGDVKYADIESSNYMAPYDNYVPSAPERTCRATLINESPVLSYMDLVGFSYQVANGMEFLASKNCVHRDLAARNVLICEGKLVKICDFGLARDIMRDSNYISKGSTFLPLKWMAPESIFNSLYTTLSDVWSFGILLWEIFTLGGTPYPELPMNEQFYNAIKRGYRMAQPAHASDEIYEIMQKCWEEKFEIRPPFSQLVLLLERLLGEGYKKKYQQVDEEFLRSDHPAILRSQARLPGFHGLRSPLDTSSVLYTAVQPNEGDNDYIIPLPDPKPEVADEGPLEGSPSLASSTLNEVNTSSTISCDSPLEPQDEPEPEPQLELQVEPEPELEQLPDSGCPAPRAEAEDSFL
Tyrosine-protein kinase Lyn (Homo sapiens), sequence (P07948 2-512 limits assumed): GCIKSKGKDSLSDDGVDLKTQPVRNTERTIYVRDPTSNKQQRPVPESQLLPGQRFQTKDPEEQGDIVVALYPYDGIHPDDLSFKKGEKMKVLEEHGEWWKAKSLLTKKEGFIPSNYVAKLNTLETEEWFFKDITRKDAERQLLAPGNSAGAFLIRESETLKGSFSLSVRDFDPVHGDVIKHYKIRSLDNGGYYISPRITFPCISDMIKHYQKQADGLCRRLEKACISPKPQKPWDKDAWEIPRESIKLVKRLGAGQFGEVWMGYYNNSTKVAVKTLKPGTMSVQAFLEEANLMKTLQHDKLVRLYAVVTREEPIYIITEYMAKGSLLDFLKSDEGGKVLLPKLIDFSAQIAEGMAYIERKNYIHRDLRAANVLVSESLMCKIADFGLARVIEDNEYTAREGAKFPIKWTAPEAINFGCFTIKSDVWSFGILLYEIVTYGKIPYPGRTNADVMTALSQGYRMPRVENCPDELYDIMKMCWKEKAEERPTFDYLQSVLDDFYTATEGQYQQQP

What is called inhibition is the relative decrease from the control value, in per cent. As to `CCS(=O)(=O)c1ccc(OC)c(Nc2ncc(-c3cccc(C(C)=O)c3)o2)c1`, the inhibition was found to be 3.34% in [1]; 11.3% in test [2]; 45.5% in test [3]; 7.74% in [4]; 40.8% in test [5]; 1.15% in test [6]. Moreover, the inhibition in test [7] was 2.12%; in test [8], 1.95%; in [9], 7.9%; in test [10], 2.82%; in [11], 4.06%; in [12], 23.2%. In addition, the inhibition in test [13] stood at 68%; in test [14] it was 20.1%; in test [15], 72.8%; in test [16], 7.08%; in test [17] it was 8.46%; in [18], 22.1%. For the same compound, the results for the inhibition in test [19] and in test [20] were 68.2% and 53.7%, respectively.
In the case of `CS(=O)(=O)Nc1ccc(-c2cc(-c3ccccc3)cc(C(N)=O)c2N)cc1`, the inhibition in test [1] was 2.83%; in [2] it was 0.46%; in test [3], 3.24%; in [4] it was -1.81%; in test [5], 0.8%; in [6], 0.78%. Further, the inhibition in test [7] was -0.18%; in [8] it was -1.07%; in [9], 2.34%; in test [10] it was 1.31%; in test [11], 5.45%; in [12] it was 5.04%. Moreover, the inhibition in [13] is 12.1%; in [14] it was -0.88%; in [15], 1.32%; in test [16] it was 3.63%; in test [17], 9.21%; in test [18], 3.05%. Further, the inhibition in test [19] was 5.7%; in test [20], 4%.
For `COc1c(C(N)=O)cc(-c2ccc(Cl)cc2)cc1-c1ccc(S(N)(=O)=O)cc1`, the inhibition was 6.74% in [1]; 5.65% in test [2]; 6.7% in test [3]; 3.05% in [4]; 3.95% in test [5]; 2.2% in [6]. Moreover, the inhibition in test [7] came to 6.71%; in test [8], 10.9%; in test [9], 5.98%; in [10] it was 2.39%; in test [11], 7.45%; in test [12] it was 3.49%. Also, the inhibition in test [13] stood at 9.97%; in test [14], 2.3%; in test [15], 2.99%; in test [16] it was 2.39%; in test [17] it was 4.51%; in [18], 3.68%. The inhibition is 5.56% in test [19] and 2.5% in [20].
For the compound `Cc1ccc(-c2cc3c(NC(=O)C4CC4)ncnc3o2)cc1`, the inhibition in test [1] is 3.83%; in test [2] it was 5.46%; in test [3] it was 6.63%; in [4] it was 2.61%; in [5], 5.69%; in test [6], 2.35%. Further, the inhibition in test [7] is 6.56%; in test [8] it was 4.71%; in [9] it was 4.06%; in [10], 2.65%; in test [11], 7.78%; in test [12], 13.9%. The inhibition amounted to 38.1% in test [13]; 7.31% in [14]; 29.8% in test [15]; 6.86% in test [16]; 32.7% in [17]; 8.94% in test [18]. The inhibition in test [19] came out at 31.9%; in test [20] it was 8.16%.
For `CS(=O)(=O)CCNCc1ccc(-c2ccc3ncnc(Nc4ccc(OCc5cccc(C(F)(F)F)c5)cc4)c3c2)o1`, the inhibition in test [1] is 4.64%; in test [2], 4.67%; in test [3], 5.36%; in [4] it was -0.37%; in [5] it was 2.74%; in [6] it was 1.26%. Also, the inhibition was 7.4% in test [7]; 2.15% in test [8]; 4.91% in [9]; 2.66% in test [10]; 9.15% in test [11]; 9.67% in test [12]. Also, the inhibition is 15.9% in test [13]; 0.59% in test [14]; 1.85% in test [15]; 5.53% in test [16]; 12.3% in test [17]; 4.16% in test [18]. Also, the inhibition in test [19] was found to be 14.6%; in test [20], 7.32%.
Regarding `COc1ccc(-c2nn3ncccc3c2-c2ccnc(Nc3ccc(F)c(F)c3)n2)cc1`, the inhibition came to 5.06% in test [1]; 6.17% in [2]; 21.3% in [3]; 3.08% in test [4]; 17.7% in test [5]; 1.6% in test [6]. The inhibition in test [7] came out at 7.43%; in test [8], 1.87%; in [9] it was 8.73%; in test [10], 3.13%; in test [11], 3.15%; in test [12], 14.7%. The inhibition worked out at 17.7% in [13]; 8.96% in test [15]; 10.3% in test [16]; 11.2% in test [17]; 7.34% in test [18]; 11.3% in test [19]. For the same compound, the inhibition in test [20] was found to be 9.04%.
With `CNC(=O)c1ncccc1Nc1nc(Nc2cc3c(cc2OC)CCCN3C(=O)CN(C)C)nc2[nH]ccc12`, the inhibition in [1] came out at 94.4%; in test [2], 3.52%; in test [3] it was 4.53%; in test [4], 2.33%; in test [5] it was 3.27%; in [6] it was 0.94%. For the same compound, the inhibition worked out at 4.5% in test [7]; 6.6% in test [8]; 10.1% in test [9]; 5.51% in test [10]; 16.7% in test [11]; 10.7% in [12]. Further, the inhibition in [13] was 20.6%; in test [14], 3.17%; in [15] it was 7.19%; in test [16], 5.75%; in test [17], 6.87%; in [18], 3.32%. The inhibition in test [19] worked out at 9.94%; in test [20], 7.26%.
On to `Cc1c2ccc(N(C)c3ccnc(Nc4cccc(S(N)(=O)=O)c4)n3)cc2nn1C`, for which the inhibition in test [1] stood at 24.1%; in [2], 41.3%; in [3] it was 83.6%; in test [4], 36.3%; in [5], 80.7%; in [6] it was 17.7%. Besides, the inhibition in test [7] amounted to 61.9%; in test [8], 10.6%; in [9], 28.1%; in test [10], 2.38%; in test [11], 5.12%; in test [12] it was 63.5%. The inhibition is 86.5% in test [13]; 13.9% in test [14]; 57.9% in test [15]; 77% in test [16]; 96.5% in [17]; 71.5% in test [18]. Besides, the inhibition in test [19] was determined as 92.5%; in test [20], 53.9%.
With `CNC(=O)c1sc(-n2cnc3cc(OC)c(OC)cc32)cc1OCc1ccccc1C(F)(F)F`, the inhibition in test [1] was 3.95%; in [2], 3.05%; in test [3], 8.91%; in test [4], 4.12%; in test [5], 7.2%; in test [6] it was 0.56%. Moreover, the inhibition was found to be 2.64% in [7]; 1.53% in test [8]; 3.89% in [9]; 2.71% in test [10]; 2.82% in [11]; 17.2% in test [12]. Besides, the inhibition was 59.7% in test [13]; 3.81% in test [14]; 28% in [15]; 4.17% in test [16]; 9.43% in test [17]; 7.81% in test [18]. Further, the values for the inhibition in test [19] and in test [20] were 44.8% and 9.81%, respectively.
